Measured values reported in PubChem BioAssay AID652048 (National Center for Advancing Translational Sciences (NCATS), 2013).
Screen size: about 410,000 compounds; about 2,400 (0.59%) were called active. This is one part of a sample in which actives are shown more often than they occur. A number with no mark means an inactive call. No stated cut-off is given here; in the data, active means max activation above about 30%; inactive means the rest.

Target: D(3) dopamine receptor (Homo sapiens) (UniProt P35462)
Test: qHTS of D3 Dopamine Receptor Agonist: qHTS; further: 0% is about no effect
Settings: D3R DiscoveRx beta-arrestin cells, luminescence, 90 min; active compounds read high
How it was run: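 Agonist-mode cell screen: cells plated at 1500/well and incubated overnight at 37 °C, then exposed to library compounds for 90 min at 37 °C. Detection reagent was added for 30–60 min at room temperature, and luminescence was read.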

Sequence of D(3) dopamine receptor (Homo sapiens) (P35462 whole entry, looked up): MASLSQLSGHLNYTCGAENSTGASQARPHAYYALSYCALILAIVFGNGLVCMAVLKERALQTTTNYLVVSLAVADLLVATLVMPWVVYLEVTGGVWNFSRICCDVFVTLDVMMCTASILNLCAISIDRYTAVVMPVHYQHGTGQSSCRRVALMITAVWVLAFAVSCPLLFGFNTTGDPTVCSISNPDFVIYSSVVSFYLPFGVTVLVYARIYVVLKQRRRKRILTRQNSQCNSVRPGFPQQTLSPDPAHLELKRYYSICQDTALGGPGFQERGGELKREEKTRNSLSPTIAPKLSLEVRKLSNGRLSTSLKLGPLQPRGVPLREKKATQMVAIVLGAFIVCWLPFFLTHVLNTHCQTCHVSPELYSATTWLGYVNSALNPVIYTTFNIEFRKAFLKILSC

In order of falling max activation:
1. CCc1ccc(-n2c(SCc3cc(=O)n4cc(Br)ccc4n3)nc3[nH]ncc3c2=O)cc1  18.2%
2. Cc1noc(C)c1C(=O)NC(C)c1ccc2c(c1)OCO2 (stereo not drawn)  17.7%
3. Cc1nnc(NC(=O)CSc2nc3c([nH]c4ccccc43)c(=O)n2-c2cccc(Cl)c2)s1  16.6%
4. COc1ccc(CNC(=O)CCc2c(C)nn(-c3ccc(N4CCCC4)nn3)c2C)cc1  9.29%
5. O=C(/C=C/c1cccc(F)c1)NC1CC1  7.01%
6. CCSc1nnc2c(n1)OC(c1ccc(OCC(=O)O)cc1)Nc1ccccc1-2 (stereo not drawn)  6.71%
7. CCOCCc1nn2c(=O)cc(COC(=O)CNC(=O)c3ccc(C(C)(C)C)cc3)nc2s1  6.28%
8. CCCC(=O)Nc1ccc2oc(-c3ccc(O)c(Br)c3)nc2c1  6.09%
9. CCOc1ccc(NC(=O)C/C(C)=N/NC(=O)Cc2cccs2)cc1  5.68%
10. N#Cc1ccc(-c2ccc(F)cc2)nc1Sc1ccccc1  5.43%
11. O=C(CN1CCN(c2ncccn2)CC1)Nc1ccccc1C(F)(F)F  5.01%
12. Cc1nnc(C(=O)NC(C)(C)c2nc(C(=O)NCc3ccc(F)cc3)c(O)c(=O)n2C)o1  4.42%
13. CO[C@]1(NC(=O)CSC(F)F)C(=O)N2C(C(=O)O)=C(CSc3nnnn3CCO)CO[C@H]21  4.38%
14. CCOc1ccccc1NC(=O)CCn1cnnn1  4.34%
15. CCOC(=O)c1ccc(NC(=O)CCS(=O)(=O)c2ccc(C)cc2)cc1  4.32%
16. Cc1noc(C)c1C(=O)NCCc1ccc(S(N)(=O)=O)cc1  4.23%
17. Cc1ccccc1NC(=O)c1c(NC(=O)c2ccccc2F)sc2c1CCC(C)C2 (stereo not drawn)  4.23%
18. Cc1cccc(C(=O)OCC(=O)Nc2sccc2C(N)=O)c1C  3.92%
19. COc1ccc(NC(C)=O)cc1NC(=O)CN1CCN(c2ccc(F)cc2)CC1  3.91%
20. COC(=O)[C@@H]1CC2=CC(=O)CC[C@]2(C)[C@@]23O[C@@H]2C[C@@]2(C)[C@@H](CC[C@@]24CCC(=O)O4)[C@H]13  3.79%
21. COc1ccc(N)cc1NC(=O)CN1CCOCC1  3.16%
22. COc1ccc(C)cc1NC(=O)C(=O)NCCc1sc(-c2cccc(C)c2)nc1C  3.11%
23. CCC(=O)N1CCc2cc(S(=O)(=O)NC(Cc3ccccc3)C(=O)NCc3ccc(C)cc3)ccc21 (stereo not drawn)  3.11%
24. Cn1c(CCN2CCN(c3ccccn3)CC2)nc2cc(NS(=O)(=O)c3ccc(F)cc3)ccc21  2.61%
25. Cc1noc(C)c1S(=O)(=O)N1CCCC(C(=O)Nc2nccs2)C1 (stereo not drawn)  2.46%
26. CN(C)c1ccnc(Oc2ccc(F)cc2)c1C#N  2.14%
27. Cc1ccc(-n2nc(CO)c(C(=O)NCCc3ccccc3)n2)cc1  1.72%
28. CCOc1ccc(S(=O)(=O)N(CC(=O)NCCSCc2ccc(C)cc2)c2ccccc2)cc1  1.63%
29. Cc1cc(NS(=O)(=O)c2ccc(NC(=O)c3ccccc3C)cc2)nc(C)n1  0.492%
30. CC(CCc1ccccc1)NC(=O)c1cnc(Cl)c(Cl)c1 (stereo not drawn)  -0.183%
31. NC(=O)c1ccsc1NC(=O)COC(=O)Cc1n[nH]c(=O)c2ccccc12  -0.194%
32. NNc1nnc(NN)c2ccccc12  -0.65%
33. O=C(CN1CCN(c2ccccn2)CC1)NCc1cccs1  -2.33%
34. Cc1nn2c(=O)cc(COC(=O)CNC(=O)c3ccc(F)cc3)nc2s1  -2.47%
35. COc1cccc(N2CCN(C(=O)CCCCCn3c(=O)[nH]c4ccccc4c3=O)CC2)c1  -3.38%
36. CCOC(=O)N1CCN(Cc2nc3cc(NC(=O)CC)ccc3n2CC)CC1  -5.31%
37. Oc1ccc(Cl)c2c1CCC2  -6.75%
38. CCCn1c(NCc2ccc(N(CC)CC)cc2)nc2ccccc21  -7.25%
39. COc1ccc(CNC(=O)C(C)NCc2ccccc2Cl)cc1 (stereo not drawn)  -7.27%
40. COC(=O)c1ccccc1NC(=O)c1cnn(-c2ccc(F)cc2)c1-n1cccc1  -7.92%
41. COC(=O)c1ccccc1NS(=O)(=O)c1ccc2c(c1)CCCN2C(C)=O  -8.34%
42. CCOC(=O)C1CCN(S(=O)(=O)c2c(C)noc2C)CC1  -8.75%
43. CCCCSc1ncnc2c1sc1nc(N3CCOCC3)c3c(c12)CCCC3  -9.06%
44. Cn1c(=O)sc2cc(NS(=O)(=O)c3ccc(C(C)(C)C)cc3)ccc21  -11%
45. CC1CCCCN1CC(=O)N1CCCc2c1c(=O)oc1ccc(OCc3ccccc3)cc21 (stereo not drawn)  -16.2%
46. CO[C@H]1C=CO[C@@]2(C)Oc3c(C)c(O)c4c(O)c(c(/C=N/N5CCN(C)CC5)c(O)c4c3C2=O)NC(=O)/C(C)=C\C=C[C@H](C)[C@H](O)[C@@H](C)[C@@H](O)[C@@H](C)[C@H](OC(C)=O)[C@@H]1C  -16.3%
47. CCc1ccc(CNCc2c(C(=O)O)n(Cc3ccc(F)cc3Cl)c3cc(OC)ccc23)cc1  -22.5%

COC(=O)c1ccc(NC(=O)c2ccccc2NS(=O)(=O)c2ccccc2)cc1 was tested, and the max activation was 34.2% (active).
In the case of Cc1noc(C)c1C(=O)Nc1ccccn1, the max activation is reported as 31.1% (active).
With CCCCn1nc(C(=O)OCC(=O)Nc2sccc2C(N)=O)c2ccccc2c1=O the max activation was 39.2% (active).
With CC(CCc1ccc(O)cc1)NCc1ccc(Cl)cc1Cl (stereo not drawn) the max activation was 91.1% (active).
With COc1ccc(NC(C)=O)cc1NC(=O)CN1CCN(C2c3ccccc3-c3ccccc32)CC1 the max activation was 46.6% (active).
CCOc1ccccc1NC(=O)Cc1cccs1 was tested, and the max activation was 49.3% (active).
COc1c(C)cc(C(=O)C2CCCN(S(=O)(=O)c3c(C)noc3C)C2)cc1C (stereo not drawn) was tested, and the max activation was 32.6% (active).
For O=C(CN1CCN(c2ccccn2)CC1)Nc1ccc(Br)cc1, the max activation was 45.2% (active).
For CCC(=O)Nc1ccc2c(c1)nc(CCN1CCN(c3ccccn3)CC1)n2C, the max activation was 38.1% (active).
N#Cc1ccc(-c2ccc(Cl)cc2)nc1Oc1ccc(F)cc1 was tested, and the max activation was 34.7% (active).
For Cc1cccc2nc(CSc3nc4[nH]ncc4c(=O)n3-c3cccc(Cl)c3)cc(=O)n12, the max activation was 32.7% (active).
